Consider 13 molecules from PubChem BioAssay (NCATS).

Molecules are shown by their SMILES. Inconclusive results are not listed. A call without a number means that no potency is given here. Active and inactive are the calls of the source. The call rests on the fitted dose curve; in most records, active means well fitted curve in the direction sought with a large enough effect; inconclusive means small, poorly fitted or top-dose-only effect, or another doubt; inactive means no such curve, though single readings can be large; an effect the other way counts as inactive or inconclusive.

The target of assay [1] is DNA dC->dU-editing enzyme APOBEC-3G (Homo sapiens) (UniProt Q9HC16). As to the kind of experiment: qHTS for inhibitors of Vif-A3G interactions: Validation (AID 588379). The following applies: Vif-A3G protein interaction assay; series mostly up to 46.1 µM. In a few lines: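 HeLa cells stably expressing Vif and A3G-eYFP, 700 cells/well, incubated overnight at 37 deg C, then exposed to compound overnight at 37 deg C. Inhibition of Vif-mediated degradation read as increased yellow fluorescence (Ex 488/Em 500-530) by laser-scanning cytometry.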
Chain of DNA dC->dU-editing enzyme APOBEC-3G (Homo sapiens) (Q9HC16 whole entry, looked up): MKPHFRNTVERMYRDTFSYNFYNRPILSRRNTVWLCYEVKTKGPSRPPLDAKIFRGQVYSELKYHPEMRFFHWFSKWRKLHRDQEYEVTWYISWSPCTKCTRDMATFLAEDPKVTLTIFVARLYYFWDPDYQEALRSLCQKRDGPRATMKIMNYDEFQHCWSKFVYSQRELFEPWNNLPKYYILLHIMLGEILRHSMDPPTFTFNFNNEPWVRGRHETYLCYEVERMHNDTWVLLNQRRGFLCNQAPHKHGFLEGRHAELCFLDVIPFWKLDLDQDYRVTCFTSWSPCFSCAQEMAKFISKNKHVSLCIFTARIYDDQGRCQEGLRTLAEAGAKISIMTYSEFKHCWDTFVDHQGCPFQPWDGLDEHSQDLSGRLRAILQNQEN
(In general: qHTS replaces the single test concentration by a dilution series.)

For assay [2], the target named is Cytochrome P450 3A4 (Homo sapiens) (UniProt P08684). As to the kind of experiment: qHTS Assay for Inhibitors and Substrates of Cytochrome P450 3A4 (AID 884). Further: nearly all actives have a fitted effect of over 50% in size. Further: potency means the concentration at half of the fitted maximal effect. The settings on record: recombinant CYP3A4, Luciferin-PPXE luminescence; series mostly up to 57.1 µM. In a few lines:
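20 nM human CYP3A4 with 25 uM Luciferin-PPXE (at KM) in 200 mM KPO4, preincubated 10 min with compound; NADPH regeneration started a 60 min RT reaction. Luciferin detected by luminescence, normalized to 57 uM ketoconazole as full inhibition.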

The target in assay [3] is Luciferin 4-monooxygenase (Photinus pyralis) (UniProt P08659). The experiment in a line: Biochemical firefly luciferase enzyme assay for NPC (AID 624030).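 Further: purified P. pyralis luciferase at 10 nM with luciferin and ATP substrate; nearly all actives have a fitted effect of over 70% in size.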 The following applies: purified P. pyralis luciferase, luminescence, 5 min; series mostly up to 58.6 µM. In a few lines: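 Direct inhibition of firefly luciferase enzyme (10 nM final, 50 mM Tris Acetate) assessed by luminescence within 5 minutes. Percent activity scaled between DMSO and PTC124 positive control, with concentration-effect curves classified by fit quality and response.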
Chain of Luciferin 4-monooxygenase (Photinus pyralis) (P08659 whole entry, looked up): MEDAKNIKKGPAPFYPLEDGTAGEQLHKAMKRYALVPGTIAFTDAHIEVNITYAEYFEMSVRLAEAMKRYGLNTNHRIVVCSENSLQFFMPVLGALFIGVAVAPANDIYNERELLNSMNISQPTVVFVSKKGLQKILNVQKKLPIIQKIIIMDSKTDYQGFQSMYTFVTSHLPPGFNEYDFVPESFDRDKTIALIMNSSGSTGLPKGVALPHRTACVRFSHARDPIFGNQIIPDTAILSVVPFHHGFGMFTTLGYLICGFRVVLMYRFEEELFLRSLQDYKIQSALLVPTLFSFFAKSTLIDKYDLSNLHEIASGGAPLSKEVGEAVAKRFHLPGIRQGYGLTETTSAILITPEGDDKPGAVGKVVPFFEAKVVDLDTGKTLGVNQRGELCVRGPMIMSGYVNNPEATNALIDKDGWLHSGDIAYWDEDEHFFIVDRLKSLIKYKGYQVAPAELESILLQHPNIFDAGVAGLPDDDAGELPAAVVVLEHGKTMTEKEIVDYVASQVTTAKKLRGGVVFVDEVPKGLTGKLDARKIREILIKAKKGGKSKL

The target of assay [4] is Cytochrome P450 3A4 (Homo sapiens) (UniProt P08684). As to the kind of experiment: qHTS Assay for Activators of Cytochrome P450 3A4 (AID 885). Further: nearly all actives have a fitted effect of over 65% in size. The settings on record: recombinant CYP3A4, Luciferin-PPXE luminescence, 60 min; series mostly up to 57.1 µM. The method, boiled down:
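20nM CYP3A4 + 25uM Luciferin-PPXE (=KM), 200mM KPO4; cpd 10 min RT; NADPH regen, 60 min RT; stop w/ detection buffer, 20 min; luminescence. Normalized to 57 uM ketoconazole.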

Chain of Cytochrome P450 3A4 (Homo sapiens) (P08684 whole entry, looked up): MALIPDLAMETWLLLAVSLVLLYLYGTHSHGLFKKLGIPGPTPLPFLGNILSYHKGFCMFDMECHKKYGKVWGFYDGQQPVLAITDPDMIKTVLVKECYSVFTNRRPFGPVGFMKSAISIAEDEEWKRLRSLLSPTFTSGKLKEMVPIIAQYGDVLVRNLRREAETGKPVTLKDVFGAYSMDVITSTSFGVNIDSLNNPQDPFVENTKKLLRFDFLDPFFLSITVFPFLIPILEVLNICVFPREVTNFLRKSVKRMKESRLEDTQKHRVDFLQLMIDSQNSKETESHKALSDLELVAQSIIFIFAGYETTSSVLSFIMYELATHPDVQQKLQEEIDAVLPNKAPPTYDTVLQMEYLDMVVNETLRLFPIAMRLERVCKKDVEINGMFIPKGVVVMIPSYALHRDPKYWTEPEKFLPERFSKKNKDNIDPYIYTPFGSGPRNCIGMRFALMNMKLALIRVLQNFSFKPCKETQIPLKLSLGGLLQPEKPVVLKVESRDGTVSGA

Take `CC1C(=O)OC2CC34C5CC(C(C)(C)C)C36C(OC(=O)C6O)OC4(C(=O)O5)C21O` (stereo unspecified): the Potency entry in assay [1] is “inactive”.
As for `O=c1cc(-c2ccccc2)oc2cc(O[C@@H]3O[C@H](CO)[C@@H](O)[C@H](O)[C@H]3O)c(O)c(O)c12`, the Potency result in assay [2] and in assay [1] was “inactive” in each case.
Regarding `Clc1ccc2nc(-c3ccccc3)[nH]c2c1`, in assay [2], the Potency was 12.6 µM (active). Besides, in assay [1], the Potency result is “inactive”.
The like results for `CNC(=O)Oc1ccc2c(c1)C1(C)CCN(C)C1N2C` (stereo unspecified) were, in that order, “inactive” and “inactive”.
The like results for `CC(=O)OC1CCC2(C)C(CCC3(C)C2C(=O)C=C2C4CC(C)(C(=O)OCCN5CCCCC5)CCC4(C)CCC23C)C1(C)C` (stereo unspecified) were, in that order, “inactive” and “inactive”.
`CC1(C)CC[C@]2(C(=O)O)CC[C@]3(C)C(=CCC4[C@@]5(C)CC[C@H](O)C(C)(C)[C@@H]5CC[C@]43C)C2C1` (stereo partly specified): the Potency result in assay [2] and in assay [1] was “inactive” in each case.
`CC12CCC3c4ccc(O)cc4CCC3C1CCC2=O` (stereo unspecified): the Potency entry in assay [1] and in assay [3] was “inactive” each time.
In the case of `COc1cc([C@@H]2c3cc4c(cc3C(OC3OC5COC(C)OC5C(O)C3O)C3COC(=O)[C@@H]32)OCO4)cc(OC)c1O` (stereo partly specified), the Potency result in assay [1] was “inactive”.
On the same count and under the same terms, next, `C1CCN2CC3CC(CN4CCCC[C@@H]34)C2C1` (stereo partly specified): “inactive”.
For the molecule `CC1CC2(C)Oc3ccccc3C3OCC1(COC(=O)Nc1ccccc1)C(C)C32` (stereo unspecified), in assay [2], the Potency is 10 µM (active). Moreover, the Potency result in assay [4] and in assay [1] was “inactive” each time.
As for `COc1ccc(-c2coc3cc(OC4OC(CO)C(O)C(O)C4O)cc(O)c3c2=O)cc1` (stereo unspecified), the Potency result in assay [2] and in assay [1] was “inactive” throughout.
For the molecule `COc1ccc2c(c1OC)C(Cc1ccccc1)N1CCc3cc4c(cc3C1C2)OCO4` (stereo unspecified), in assay [2], the Potency is 1 µM (active). Moreover, the Potency entry in assay [4] and in assay [1] was “inactive” each time.
As for `CC(=O)OCC1OC(Oc2cc(OC(C)=O)c3c(=O)cc(-c4ccc(OC(C)=O)c(OC(C)=O)c4)oc3c2)C(OC(C)=O)C(OC(C)=O)C1OC(C)=O` (stereo unspecified), in assay [2], the Potency was 3.98 µM (active). Moreover, the Potency entry in assay [4] and in assay [1] was “inactive” in each case.
